The values below come from PubChem BioAssay (Tox21).

Results filed as inconclusive are left out. A number with no mark means an inactive call. Calls of active or inactive are those of the source. Calls follow the shape of the full dose curve.
% is scaled to controls: 0 for no effect and ±100 for the full control effect; potency is read from the fitted curve at half-maximal effect.

For this experiment, the target named is Progesterone receptor (Homo sapiens) (UniProt P06401). Kind of experiment: qHTS assay to identify small molecule agonists of the progesterone receptor (PR) signaling pathway (AID 1346784). Also: nearly all actives have a fitted effect of over 30% in size. The conditions noted are these: PR-UAS-bla HEK293T, beta-lactamase FRET ratio, 16 h; series mostly up to 92.4 µM; activation: at the top concentration. The source says: U.S. Tox21 Program National Center for Advancing Translational Sciences [NCATS] NIH Chemical Genomics Center [NCGC] U.S. Environmental Protection Agency [EPA] National Institutes of Environmental Health Sciences [NIEHS] National Toxicology Program [NTP] U.S. Food and Drug Administration [FDA] […] Endocrine disrupting chemicals (EDCs) and their interactions with steroid hormone receptors like PR causes disruption of normal endocrine function. To identify the compounds that activate PR signaling, a PR-UAS-bla GripTite cell line i.e. PR-UAS-bla HEK 293T (Invitrogen, Carlsbad, CA, USA) containing a beta-lactamase reporter gene under the control of an Upstream Activator Sequence (UAS) was used to screen Tox21 10K compound library.
Sequence of Progesterone receptor (Homo sapiens) (P06401 whole entry, looked up): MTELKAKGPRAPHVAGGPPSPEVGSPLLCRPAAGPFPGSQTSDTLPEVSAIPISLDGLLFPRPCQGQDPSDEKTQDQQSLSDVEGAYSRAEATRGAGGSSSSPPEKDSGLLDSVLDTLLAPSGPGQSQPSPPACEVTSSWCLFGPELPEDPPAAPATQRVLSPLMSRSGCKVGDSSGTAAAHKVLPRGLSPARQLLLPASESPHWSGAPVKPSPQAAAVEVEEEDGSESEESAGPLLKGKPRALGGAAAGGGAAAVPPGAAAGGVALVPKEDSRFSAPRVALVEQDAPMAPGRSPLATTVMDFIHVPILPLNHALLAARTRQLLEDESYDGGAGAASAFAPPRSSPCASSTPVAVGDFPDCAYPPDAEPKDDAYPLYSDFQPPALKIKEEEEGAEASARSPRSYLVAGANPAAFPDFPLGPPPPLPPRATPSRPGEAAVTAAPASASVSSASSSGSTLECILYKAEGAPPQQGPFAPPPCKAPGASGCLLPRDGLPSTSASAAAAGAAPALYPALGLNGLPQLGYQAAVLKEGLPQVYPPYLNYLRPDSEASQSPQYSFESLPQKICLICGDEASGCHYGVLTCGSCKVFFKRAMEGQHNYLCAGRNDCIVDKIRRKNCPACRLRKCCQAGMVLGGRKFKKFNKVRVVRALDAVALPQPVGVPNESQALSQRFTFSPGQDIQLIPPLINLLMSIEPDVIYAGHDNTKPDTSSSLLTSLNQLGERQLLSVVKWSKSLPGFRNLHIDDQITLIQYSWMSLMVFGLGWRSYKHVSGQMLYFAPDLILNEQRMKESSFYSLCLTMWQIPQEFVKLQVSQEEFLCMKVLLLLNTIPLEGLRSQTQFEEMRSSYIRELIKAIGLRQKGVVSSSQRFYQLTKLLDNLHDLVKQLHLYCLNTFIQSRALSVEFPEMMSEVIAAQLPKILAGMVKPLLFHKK
Tox21 Assay Protocol Summary: PR-UAS-bla HEK 293T cells were dispensed at 3,000 cells/5 uL of assay medium containing 2% charcoal stripped FBS per well into black wall/clear-bottom 1536-well plates using a Multidrop Combi (ThermoFisher Scientific, Waltham, MA) dispenser. After the assay plates were incubated at a 37C and 5% CO2 for 6hr, 23 nL of compounds dissolved in DMSO, positive controls or DMSO only was transferred to the assay plate by a Pintool station (Kalypsys, San Diego, CA). The plates were incubated at 37C and 5% CO2 for 16hr. Then 1 uL of LiveBLAzer B/G FRET substrate was added using a BioRAPTR FRD (Flying Reagent Dispenser, Aurora Discovery, San Diego, CA). After the plates were incubated at room temperature for 2 hours, fluorescence intensity was measured by an Envision plate reader (PerkinElmer, Shelton, CT).
A general note: Quantitative high-throughput screening tests each substance at several concentrations.
Turning to `CC(C)C1CCC(C(=O)N[C@H](Cc2ccccc2)C(=O)O)CC1` (stereo not given in full), the “activation” value is -2.22% [at 42.5 µM].

Regarding `CC(CO)(CO)C(=O)O`, the “activation” value is 0.449%.

For the compound `ClC1=C(Cl)C1(Cl)Cl`, the “activation” value was 0.307%.

Regarding `CCOC(=O)C(C)O` (stereo not given), the “activation” value was 3.69%.

Take `O=C(O)CCCc1c[nH]c2ccccc12`: the “activation” value was -0.551%.

Take `CCCCCc1ccco1`: the “activation” value is 0.499% [at 42.5 µM].

In the case of `COC(=O)Nc1nc2ccc(C(=O)C3CC3)cc2[nH]1`, the “activation” value is 3.32% [at 42.5 µM].

With `O=C1OC(=O)c2c(Br)c(Br)c(Br)c(Br)c21`, the “activation” value was 2.21%.

For `COC1CCC=CO1` (stereo not given), the “activation” value is -2.2%.

`CC(C)(C)S`: the “activation” value is -1.77%.

Take `O=C(O)CNC(=O)c1ccccc1I`: the “activation” value was -1.12% [at 42.5 µM].

For `NC(=O)c1ccccc1[N+](=O)[O-]`, the “activation” value is 0.0249%.

With `Cc1cn([C@H]2C[C@H](F)[C@@H](CO)O2)c(=O)[nH]c1=O`, the “activation” value is -2.2% [at 42.5 µM].

Consider `Cc1ccccc1S(N)(=O)=O`, for which the “activation” value was -0.21%.

Take `c1ccc2sc(SSc3nc4ccccc4s3)nc2c1`: the activation is -1.06% [at 19 µM].

Take `C1=CCC2CC=CC2C1` (stereo not given): the “activation” value is 1.67%.

For the compound `CC12CC3CC(C)(C1)CC(N)(C3)C2`, the “activation” value was 0.957% [at 42.5 µM].

On to `Cc1ccc2c(c1)CCCN2`, for which the “activation” value was 1.21%.

`Nc1c(Cl)cc(Cl)cc1[N+](=O)[O-]`: the “activation” value was 1.8%.

Turning to `CCc1ccc(C)cc1`, the “activation” value is 2.07%.

Consider `CCCCC(CC)COS(=O)(=O)O` (stereo not given), for which the “activation” value is 0.0536%.

Regarding `CCSC(=O)N(CC)CC`, the “activation” value was -0.639%.

For the compound `Nc1cccc2c(N)cccc12`, the Potency is 1930 nM (active).

With `COc1cc(NC(C)CCCN)c2ncccc2c1` (stereo not given), the “activation” value is -1.16% [at 42.5 µM].

For the compound `CCCC(=O)OC(=O)CCC`, the “activation” value is -0.173%.

Regarding `Cc1cc(CCC(=O)OCCOCCOCCOC(=O)CCc2cc(C)c(O)c(C(C)(C)C)c2)cc(C(C)(C)C)c1O`, the “activation” value was 4.23%.

On to `CC(C)CC(O)CC(C)C`, for which the “activation” value was -1.25%.

Take `CC1CCC(C(C)CS)CC1S` (stereo not given): the “activation” value was 0.13%.

For the compound `O=P(O)(O)Oc1ccccc1`, the “activation” value was -0.993%.

Regarding `CC[C@@H](CO)NCCN[C@@H](CC)CO`, the “activation” value is -0.79% [at 42.5 µM].

As for `Cc1ccc2nc(N)[nH]c(=O)c2c1Sc1ccncc1`, the “activation” value was 0.683% [at 42.5 µM].

Consider `CC(C)c1ccc(C(=O)N=C(N)N)cc1S(C)(=O)=O`, for which the “activation” value is -0.663% [at 42.5 µM].

For `C[C@@H]1[C@H](O)[C@@H](C)/C=C/C=C\C=C\C=C\C=C\C=C\C=C\[C@H](O[C@@H]2O[C@H](C)[C@@H](O)[C@H](N)[C@@H]2O)C[C@@H]2O[C@](O)(C[C@@H](O)C[C@@H](O)[C@H](O)CC[C@@H](O)C[C@@H](O)CC(=O)O[C@H]1C)C[C@H](O)[C@H]2C(=O)O` (stereo in doubt), the “activation” value is -0.239%.

Regarding `Cc1ccc(Nc2c(F)cccc2Cl)c(CC(=O)O)c1`, the “activation” value was 3.69% [at 42.5 µM].

For the compound `N[C@@H](Cc1cc(I)c(O)c(I)c1)C(=O)O`, the “activation” value is 0.312% [at 42.5 µM].

Turning to `C[C@@H]1C[C@H]2[C@@H]3CCC4=CC(=O)C=C[C@]4(C)[C@@]3(F)[C@@H](O)C[C@]2(C)[C@@]1(O)C(=O)COP(=O)(O)O`, the “activation” value was 15.2%.

Consider `CC(=O)NCCO`, for which the “activation” value is -0.448%.

As for `CCCCCC`, the “activation” value was -1.3%.

In the case of `O=C1[C@@H]2[C@H]3CC[C@H](C3)[C@@H]2C(=O)N1CCCCN1CCN(c2ncccn2)CC1`, the “activation” value is 0.134% [at 42.5 µM].

Turning to `Cc1c[nH]c2ccccc12`, the “activation” value was 0.399% [at 42.5 µM].
